We go through eight compounds from PubChem BioAssay.

Assay [1] deals with Wnt5a (protein binding on small-molecule microarray). Description: small molecules binding Wnt5a protein – biophysical, small-molecule microarray, 635/667 nm fluorescence, primary screen (AID 1142).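 Note: fluorescence read at 667 nm with signal to noise per printed feature.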 Conditions: 635 nm fluorescence, higher = more signal.
Assay [2] can be described thus: ATP-based viability of Huh7 replicon cells – cell-based, CellTiter-Glo luminescence, basal, 48 h, cytotoxicity control for HCV replication inhibitor project, primary screen (AID 1143).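 Note: Huh7 hepatoma cells carrying a hepatitis C replication reporter with no stimulus; test concentration not given here.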 Conditions: higher = more signal, called active from +8 up or from −8 down.
Assay [3] in a line: Pseudomonas biofilm growth suppression – PAO1 strain, BacTiter-Glo luminescence, LB-PBS, primary screen (AID 1144). Conditions: P. aeruginosa PAO1 biofilm, 12 h, higher = more signal.
A short description of assay [4]: basal CRE-LacZ reporter activity in PC12 – cell-based, unstimulated, primary screen (AID 1145). Conditions: no forskolin, luminescence, 4.5 h, higher = more signal, called active from +8 up or from −8 down.
A short description of assay [5]: forskolin-driven CRE-LacZ activity in PC12 – cell-based, CRE-LacZ reporter, forskolin-stimulated, primary screen (AID 1146).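 Note: PC12 cells with 6xCRE LacZ reporter stimulated by forskolin 10 µM; beta-galactosidase reporter signal reflecting CREB driven transcription.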 As to conditions: luminescence, 4.5 h, higher = more signal, called active from +8 up or from −8 down.
Assay [6] concerns the target Streptavidin (Streptomyces avidinii) (UniProt P22629). The experiment in a line: compounds binding control protein streptavidin – biophysical, small-molecule microarray, 635/667 nm fluorescence, artefact control for SMM compound annotation, primary screen (AID 1147).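 Note: signal reflects streptavidin binding to arrayed compounds as a control protein.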 As to conditions: higher = more signal.
Assay [7] can be described thus: probe aInhba binding on compound microarray – biochemical, small-molecule microarray, 635/667 nm fluorescence, primary screen (AID 1148).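 Note: score merges 667nm spot fluorescence with signal-to-noise for antibody binding to printed compounds.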 Conditions: higher = more signal.
Assay [8] addresses Torsin-1A (Homo sapiens) (UniProt O14656). Description: TOR1A wild-type binding on microarray – cell lysate, small-molecule microarray, lysate, 635/667 nm, primary screen (AID 1149). As to conditions: COS7 hTOR1A-WT lysate, 635 nm fluorescence, higher = more signal.
Assay [9] has the same target. The experiment in a line: torsin A mutant lysate binding on microarrays – cell lysate, small-molecule microarray, COS7 lysate, 635/667 nm fluorescence, primary screen (AID 1150).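 Note: score pools 667 nm emission and signal to noise measuring lysate protein binding.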 Conditions: COS7 hTOR1A mutant lysate, 635 nm fluorescence, higher = more signal.
Assay [10] concerns Sonic hedgehog protein (Shh). The experiment in a line: Sonic hedgehog microarray binding compounds – biochemical, small-molecule microarray, 635/667 nm fluorescence, primary screen (AID 1151).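 Note: Shh protein binding to compounds spotted on small-molecule microarray slides; score combines spot fluorescence intensity with signal-to-noise across triplicate slides.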 Conditions: 635 nm fluorescence, higher = more signal.
Assay [11] in a line: optical density shifts of acrAB sulA E. coli – strain DRC41, OD650, 48 h, E. coli filamentation inducer project, primary screen (AID 1152).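 Note: E. coli MC1000 strain DRC41 lacking acrAB efflux pump and sulA.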 As to conditions: higher = more signal, called active from +8 up or from −8 down.
The nature of assay [12]: probe aLefty1 binding on compound microarray – biochemical, small-molecule microarray, 635/667 nm fluorescence, primary screen (AID 1153).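 Note: score merges spot fluorescence with signal-to-noise ratio from the scanned slide images.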 As to conditions: higher = more signal.
The nature of assay [13]: plasmodial surface anion channel blockers, osmotic lysis – cell-based, P. falciparum Indochina, OD700, 1 h, primary screen (AID 1154). Conditions: P. falciparum Indochina infected RBC osmotic lysis, higher = more signal, called active from +8 up or from −8 down.
A short description of assay [14]: plasmodial surface anion channel blockers, osmotic lysis – cell-based, P. falciparum Indochina, OD700, 2 h, primary screen (AID 1155).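 Note: lysis reports solute entry through the parasite surface anion channel PSAC.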 As to conditions: P. falciparum Indochina infected erythrocytes, higher = more signal, called active from +8 up or from −8 down.
A short description of assay [15]: changes in parasitized red cell lysis, either direction – P. falciparum Indochina, OD700, 3 h, PSAC antagonist project, primary screen (AID 1156). Conditions: P. falciparum-infected erythrocytes, osmotic lysis, higher = more signal, called active from +8 up or from −8 down.
Assay [16] in a line: plasmodial surface anion channel blockers, osmotic lysis – cell-based, P. falciparum Indochina, OD700, 18 h, primary screen (AID 1157). As to conditions: P. falciparum Indochina infected erythrocytes, osmotic lysis OD700, 18 h; higher = more signal, called active from +8 up or from −8 down.
The nature of assay [17]: S6 kinase pathway phospho-S6 level changes – cell-based, A549, cytoblot, luminescence, serum-stimulated, primary screen (AID 1158).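 Note: serum-stimulated A549 lung adenocarcinoma cells; signal is phosphorylated S6 detected by cytoblot immunostaining with HRP secondary.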 As to conditions: 5 h, higher = more signal.
Assay [18] has as its target NADPH oxidase 2 (Homo sapiens) (UniProt P04839). Description: compounds shifting NOX2 Amplex Red fluorescence – cell-based, HEK293-NOX2, PMA-stimulated, NOX inhibitor project, primary screen (AID 1159). Note: test concentration not given here. As to conditions: 45 min, higher = more signal, called active from +8 up or from −8 down.
The target in assay [19] is NADPH oxidase 4 (Homo sapiens) (UniProt Q9NPH5). Description: compounds shifting NOX4 Amplex Red fluorescence – cell-based, HEK293-NOX4, tetracycline-induced, NOX inhibitor project, primary screen (AID 1160). Conditions: HEK293-NOX4, Amplex Red H2O2 fluorescence, 45 min; higher = more signal, called active from +8 up or from −8 down.
Assay [20] addresses NADPH oxidase 5 (Homo sapiens) (UniProt Q96PH1). The experiment in a line: compounds shifting NOX5 Amplex Red fluorescence – cell-based, HEK293-NOX5, NOX inhibitor project, primary screen (AID 1161). Conditions: HEK293-NOX5, ionomycin, 45 min, higher = more signal.

The structures appear in SMILES notation. Calls of active or inactive are those of the source. Unless noted, the rule behind the calls is not given here.

Streptavidin (Streptomyces avidinii), sequence (P22629 whole entry, looked up): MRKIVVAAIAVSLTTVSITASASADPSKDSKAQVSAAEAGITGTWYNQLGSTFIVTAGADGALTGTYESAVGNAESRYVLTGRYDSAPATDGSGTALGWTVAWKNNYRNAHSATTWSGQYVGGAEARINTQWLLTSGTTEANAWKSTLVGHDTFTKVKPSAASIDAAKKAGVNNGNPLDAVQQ
NADPH oxidase 2 (Homo sapiens), sequence (P04839 whole entry, looked up): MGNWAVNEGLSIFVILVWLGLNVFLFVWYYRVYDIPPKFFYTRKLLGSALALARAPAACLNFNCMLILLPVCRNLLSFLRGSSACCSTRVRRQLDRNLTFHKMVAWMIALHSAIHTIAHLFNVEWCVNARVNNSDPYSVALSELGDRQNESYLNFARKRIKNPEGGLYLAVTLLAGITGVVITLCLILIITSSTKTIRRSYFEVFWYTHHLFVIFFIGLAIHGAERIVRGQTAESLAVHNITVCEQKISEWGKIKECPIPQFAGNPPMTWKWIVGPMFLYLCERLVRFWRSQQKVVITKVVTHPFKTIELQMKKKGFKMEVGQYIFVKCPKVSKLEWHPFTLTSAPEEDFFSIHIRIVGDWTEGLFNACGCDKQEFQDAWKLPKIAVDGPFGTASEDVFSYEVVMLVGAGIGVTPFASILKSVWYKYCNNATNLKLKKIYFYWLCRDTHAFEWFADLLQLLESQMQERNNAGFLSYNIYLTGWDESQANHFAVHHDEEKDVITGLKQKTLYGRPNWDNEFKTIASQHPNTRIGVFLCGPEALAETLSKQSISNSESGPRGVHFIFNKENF
NADPH oxidase 5 (Homo sapiens), sequence (Q96PH1 whole entry, looked up): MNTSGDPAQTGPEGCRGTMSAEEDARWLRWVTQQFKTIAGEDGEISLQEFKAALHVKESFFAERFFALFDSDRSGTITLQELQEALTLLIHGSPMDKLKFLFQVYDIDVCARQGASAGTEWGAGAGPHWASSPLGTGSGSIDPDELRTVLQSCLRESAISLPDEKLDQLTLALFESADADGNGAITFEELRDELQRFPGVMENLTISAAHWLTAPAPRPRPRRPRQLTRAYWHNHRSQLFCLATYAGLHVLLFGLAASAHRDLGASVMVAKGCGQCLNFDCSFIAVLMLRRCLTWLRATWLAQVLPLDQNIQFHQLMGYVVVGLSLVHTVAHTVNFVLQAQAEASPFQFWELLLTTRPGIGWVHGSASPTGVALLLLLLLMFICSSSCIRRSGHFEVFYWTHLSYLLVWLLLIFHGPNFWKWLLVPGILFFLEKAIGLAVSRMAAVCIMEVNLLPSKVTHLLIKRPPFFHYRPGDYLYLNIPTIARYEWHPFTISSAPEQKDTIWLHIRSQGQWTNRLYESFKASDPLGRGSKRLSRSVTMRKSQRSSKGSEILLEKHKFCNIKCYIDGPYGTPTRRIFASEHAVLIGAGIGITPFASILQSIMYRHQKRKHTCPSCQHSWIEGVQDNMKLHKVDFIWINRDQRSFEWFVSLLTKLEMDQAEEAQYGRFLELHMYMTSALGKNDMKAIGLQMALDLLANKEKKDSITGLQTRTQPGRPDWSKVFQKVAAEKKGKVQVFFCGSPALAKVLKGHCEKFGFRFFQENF
NADPH oxidase 4 (Homo sapiens), sequence (Q9NPH5 whole entry, looked up): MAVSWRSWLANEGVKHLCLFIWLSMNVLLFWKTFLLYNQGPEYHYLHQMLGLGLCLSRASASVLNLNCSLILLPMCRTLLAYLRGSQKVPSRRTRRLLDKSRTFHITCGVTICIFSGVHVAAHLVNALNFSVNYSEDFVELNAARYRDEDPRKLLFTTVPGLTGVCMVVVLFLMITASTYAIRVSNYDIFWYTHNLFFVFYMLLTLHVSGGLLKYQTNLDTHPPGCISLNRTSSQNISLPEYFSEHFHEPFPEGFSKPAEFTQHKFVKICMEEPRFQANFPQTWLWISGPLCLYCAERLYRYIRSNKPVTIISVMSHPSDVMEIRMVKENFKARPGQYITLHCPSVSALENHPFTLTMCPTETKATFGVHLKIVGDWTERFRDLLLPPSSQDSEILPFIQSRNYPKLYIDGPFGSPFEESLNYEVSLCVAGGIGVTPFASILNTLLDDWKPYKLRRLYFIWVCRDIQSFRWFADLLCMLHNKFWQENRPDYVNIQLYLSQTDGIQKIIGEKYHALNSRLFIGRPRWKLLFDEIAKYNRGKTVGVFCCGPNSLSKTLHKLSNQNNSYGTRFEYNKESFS
Torsin-1A (Homo sapiens), sequence (O14656 whole entry, looked up): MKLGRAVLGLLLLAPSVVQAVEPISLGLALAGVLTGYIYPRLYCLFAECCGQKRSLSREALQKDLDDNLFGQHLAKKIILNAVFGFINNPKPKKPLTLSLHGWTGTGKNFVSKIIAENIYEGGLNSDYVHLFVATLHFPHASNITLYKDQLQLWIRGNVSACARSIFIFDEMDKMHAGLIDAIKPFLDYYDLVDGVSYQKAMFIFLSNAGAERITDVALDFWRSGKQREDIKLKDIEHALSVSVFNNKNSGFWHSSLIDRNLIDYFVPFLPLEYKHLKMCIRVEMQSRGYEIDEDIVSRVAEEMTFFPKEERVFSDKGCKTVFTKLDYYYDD

Consider `O=C1N(Cc2ccccc2)c2ccccc2[C@H]2OC(c3ccc(OCCCO)cc3)=N[C@@]12CCS(=O)(=O)c1ccccc1`, for which the composite z-score is 0.889 in [1]; 0.211 in [6]; 0.166 in assay [7]; 0.795 with Torsin-1A (Homo sapiens) [8]; 0.591 with Torsin-1A (Homo sapiens) [9]; 2.09 in [10]. In assay [12], this compound had a composite z-score of 0.396. The z-score in [2] is -4.05 (inactive); in assay [3], -1.19 (inactive); in assay [4], 2.96 (inactive); in [5], -1 (inactive); in [11], -0.751 (inactive); in assay [13], 25.3 (active). For the same compound, the z-score is 11.8 (active) in [14]; 2.9 (inactive) in assay [15]; 1.85 (inactive) in [16]; -0.0791 in assay [17]; -0.596 (inactive) in [18]; -0.793 (inactive) in assay [19]. Besides, the z-score in [20] was -1.21.

As for `CC(C)(C)OC(=O)CC[C@@]1(C(=O)N2CCCCC2)N=C(c2ccc(OCCCO)cc2)O[C@@H]1c1ccccc1CN=[N+]=[N-]`, the composite z-score in [1] is 0.34; in [6], 1.07; in assay [7], 0.248; with Torsin-1A (Homo sapiens) [8], 1.1; in the assay with Torsin-1A (Homo sapiens) [9], 1.22; in assay [10], -0.226. In [12], the composite z-score turned out to be 0.549. The z-score in assay [2] was -1.95 (inactive); in [3], 0.37 (inactive); in assay [4], 0.414 (inactive); in [5] it was -0.284 (inactive); in assay [11], 0.502 (inactive); in assay [13], 29.6 (active). The z-score was 25 (active) in assay [14]; 1.03 (inactive) in assay [15]; 4.6 (inactive) in assay [16]; -0.243 in assay [17]; -0.601 (inactive) in [18]; 1.13 (inactive) in assay [19]. Further, in assay [20], the z-score worked out at 1.22.

Take `COCCCNC(=O)[C@@]1(Cc2ccccc2)COC(c2ccc(OCCCO)cc2)=N1`: the composite z-score in assay [1] was 0.788; in [6] it was -0.207; in assay [7] it was 0.263; with Torsin-1A (Homo sapiens) [8], 0.673; in the assay with Torsin-1A (Homo sapiens) [9] it was 0.878; in assay [10] it was -0.795. Moreover, the composite z-score in assay [12] turned out to be 1.1. In addition, the z-score in assay [2] was -1.02 (inactive); in assay [3], 0.211 (inactive); in assay [4], -0.0808 (inactive); in assay [5], 0.347 (inactive); in [11] it was 1.76 (inactive); in assay [13], 22 (active). The z-score in assay [14] is 4.97 (inactive); in assay [15], 1.12 (inactive); in assay [16], 1.04 (inactive); in assay [17], -0.194; in assay [18], -1.25 (inactive); in assay [19] it was 1.05 (inactive). For the same compound, the z-score in assay [20] is -0.909.

As to `COc1cc2c(cc1OC)CN(C(=O)[C@@H]1[C@H]3C(=O)O[C@H](c4ccccc4)[C@H](c4ccccc4)N3[C@H](c3ccc(O)cc3)[C@@]13C(=O)Nc1ccc(C#CCNC(N)=O)cc13)CC2`, the composite z-score in assay [1] was 0.147; in assay [6], 0.239; in assay [7] it was -0.101; in the assay with Torsin-1A (Homo sapiens) [8] it was -0.0899; in the assay with Torsin-1A (Homo sapiens) [9], -0.0351; in [10], 0.946. In assay [12], this compound showed a composite z-score of 0.231. For the same compound, the z-score is 0.311 (inactive) in [2]; 0.347 (inactive) in assay [3]; 0.182 (inactive) in assay [4]; 0.445 (inactive) in assay [5]; 0.108 (inactive) in [11]; 1.1 (inactive) in [13]. Further, the z-score in assay [14] was 0.218 (inactive); in [15], -0.83 (inactive); in [16], -0.0717 (inactive); in assay [17], -0.419; in [18], 0.842 (inactive); in assay [19] it was 0.157 (inactive). Also, the z-score in assay [20] amounted to 0.432.

As for `O=C1NC(=O)C2C1C=CC(C(O)c1ccc3c(c1)OCO3)N2Nc1ccc(Cl)cc1Cl` (stereo not given), the composite z-score is -0.002 in [1]; 0.347 in assay [6]; 0.249 in assay [7]; 0.0858 in the assay with Torsin-1A (Homo sapiens) [8]; -0.446 with Torsin-1A (Homo sapiens) [9]; -0.116 in [10]. The composite z-score in assay [12] amounted to 0.0861. Moreover, the z-score is -0.0416 (inactive) in assay [2]; -0.238 (inactive) in assay [3]; 0.0501 (inactive) in assay [4]; -0.329 (inactive) in assay [5]; -3.85 (inactive) in assay [11]; 7.58 (inactive) in assay [13]. The z-score in assay [14] is 1.84 (inactive); in assay [15], -0.254 (inactive); in assay [16], 1.56 (inactive); in [17] it was -0.593; in [18], -0.0436 (inactive); in assay [19], -5.24 (inactive). In addition, the z-score in assay [20] was -3.26.

For `COc1ccc(CCNC(=O)[C@@H]2c3ccccc3C(=O)N(Cc3ccccc3C(F)(F)F)[C@H]2c2ccc(CO)cc2)cc1`, the composite z-score was -0.189 in assay [1]; -0.752 in [6]; -0.168 in assay [7]; -1.27 with Torsin-1A (Homo sapiens) [8]; 0.714 in the assay with Torsin-1A (Homo sapiens) [9]; -0.25 in assay [10]. Moreover, the composite z-score in assay [12] is -0.144. Moreover, the z-score in assay [2] was -2.64 (inactive); in assay [3] it was -0.984 (inactive); in assay [4], -0.295 (inactive); in assay [5], -0.132 (inactive); in assay [11], 0.163 (inactive); in [13], 3.68 (inactive). Also, the z-score in assay [14] was 0.252 (inactive); in assay [15] it was 1.73 (inactive); in assay [16] it was 0.694 (inactive); in [17], -0.366; in assay [18], -0.536 (inactive); in [19], -2.38 (inactive). Also, the z-score in assay [20] is -3.69.

In the case of `C[N+](C)(C)CCCC[C@@H]1NC(=O)[C@@H]2C[C@H](C(=O)O)[C@H](c3cccc(OCCO)c3)N2C1=O`, the composite z-score was -0.0257 in [1]; -1.01 in [6]; -0.179 in assay [7]; 0.405 with Torsin-1A (Homo sapiens) [8]; 0.171 in the assay with Torsin-1A (Homo sapiens) [9]; 0.976 in [10]. The same compound showed a composite z-score in assay [12] of -0.286. Further, the z-score in assay [2] is -0.63 (inactive); in assay [3], -0.773 (inactive); in [4], -0.671 (inactive); in [5], -0.471 (inactive); in assay [11] it was 1.03 (inactive); in assay [13], 2.2 (inactive). Further, the z-score in [14] is 0.157 (inactive); in assay [15], -1.84 (inactive); in assay [16] it was 0.276 (inactive); in assay [17] it was 1.44; in assay [18], 1.83 (inactive); in [19] it was 0.877 (inactive). Further, in assay [20], the z-score amounted to 1.01.

Consider `O=C(O)[C@@]1(Cc2ccccc2)COC(c2ccc(OCCCO)cc2)=N1`, for which the composite z-score is 0.0416 in assay [1]; -0.345 in [6]; -0.252 in assay [7]; -0.162 with Torsin-1A (Homo sapiens) [8]; 1.52 with Torsin-1A (Homo sapiens) [9]; -0.555 in [10]. Also, the composite z-score in [12] was -0.0573. Also, the z-score in assay [2] was 0.621 (inactive); in assay [3] it was 0.498 (inactive); in [4], -0.277 (inactive); in [5], 0.0685 (inactive); in assay [11] it was 0.532 (inactive); in assay [13] it was 1.36 (inactive). Also, the z-score in assay [14] is -0.166 (inactive); in [15], 0.619 (inactive); in [16] it was 0.295 (inactive); in assay [17] it was -0.521; in [18] it was -0.0643 (inactive); in [19], 0.432 (inactive). The z-score in [20] amounted to 0.237.
